# In all, about 310,000 compounds went through this assay and about 14,000 (4.5%) showed an effect of 50% or more. The effect is printed as a negative number. The entries come from a sample that favours strong results as a whole.
# Target: human ether-à-go-go-related gene (hERG) potassium channel (human, UniProt Q12809)
# Test: primary screen, population patch clamp on CHO cells stably expressing hERG; higher = less effect of the substance
# 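Further: peak tail current of the secondary pulse compared with the same well before compound.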
# human ether-à-go-go-related gene (hERG) potassium channel, sequence (Q12809 whole entry, looked up): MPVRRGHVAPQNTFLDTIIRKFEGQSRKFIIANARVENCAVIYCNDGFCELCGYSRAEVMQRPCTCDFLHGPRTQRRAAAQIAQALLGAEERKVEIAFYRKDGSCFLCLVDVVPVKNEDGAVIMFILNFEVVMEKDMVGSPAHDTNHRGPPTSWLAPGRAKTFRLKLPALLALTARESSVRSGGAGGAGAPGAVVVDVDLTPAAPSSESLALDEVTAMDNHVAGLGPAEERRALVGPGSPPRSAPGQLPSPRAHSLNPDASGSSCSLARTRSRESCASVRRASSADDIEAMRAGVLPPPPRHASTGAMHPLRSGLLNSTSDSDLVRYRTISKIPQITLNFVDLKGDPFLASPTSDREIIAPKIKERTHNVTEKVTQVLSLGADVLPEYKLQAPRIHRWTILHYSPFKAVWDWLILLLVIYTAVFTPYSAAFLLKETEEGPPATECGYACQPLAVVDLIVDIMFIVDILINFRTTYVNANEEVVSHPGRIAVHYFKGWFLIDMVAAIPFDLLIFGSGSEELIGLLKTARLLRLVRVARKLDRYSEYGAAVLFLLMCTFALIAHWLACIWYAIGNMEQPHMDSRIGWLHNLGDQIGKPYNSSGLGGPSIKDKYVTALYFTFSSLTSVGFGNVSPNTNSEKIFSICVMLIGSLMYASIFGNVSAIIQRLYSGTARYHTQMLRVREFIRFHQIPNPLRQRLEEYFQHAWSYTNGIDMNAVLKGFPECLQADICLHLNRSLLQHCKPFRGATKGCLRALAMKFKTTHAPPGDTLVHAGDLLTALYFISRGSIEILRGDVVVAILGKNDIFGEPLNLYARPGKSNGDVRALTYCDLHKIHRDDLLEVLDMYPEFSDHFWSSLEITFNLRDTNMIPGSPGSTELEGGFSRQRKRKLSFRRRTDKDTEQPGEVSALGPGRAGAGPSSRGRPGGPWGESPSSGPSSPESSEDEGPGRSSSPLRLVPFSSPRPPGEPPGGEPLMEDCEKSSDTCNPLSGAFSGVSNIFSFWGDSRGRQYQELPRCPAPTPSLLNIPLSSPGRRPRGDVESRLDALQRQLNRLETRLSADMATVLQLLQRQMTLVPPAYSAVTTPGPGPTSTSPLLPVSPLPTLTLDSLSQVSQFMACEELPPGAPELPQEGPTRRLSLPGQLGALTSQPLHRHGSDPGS
row,SMILES,"hERG current change (%, negative = inhibition) at 10uM"
1,COc1ccc(CN2CCCC(CNC(=O)c3ccc(F)cc3)C2)c(F)c1 (stereo not drawn),-75.4%
2,O=S(=O)(NC1CCCCC1)c1ccc(N2CCOCC2)nc1,-2.81%
3,Cn1c(=O)n(Cc2ccco2)c(=N)c2c3c(sc21)CCCC3,-31.4%
4,COc1ccc([C@H]2CC(=O)C=C(c3cccc(C#N)c3)C2)cc1,-72.3%
5,O=C1C=C(c2ccc(Cl)cc2)C(=O)N1Nc1ccccc1,13.1%
6,CC(=O)N1CCN(c2ccc(NC(=O)c3ccco3)cc2Cl)CC1,0.303%
7,CC(CN1CCOCC1)OC(=O)/C=C/c1ccccc1.Cl (stereo not drawn),10.1%
8,COC(=O)/C(=C1/Oc2ccc(C)cc2S1)C(F)(F)F,32.8%
9,Cc1ccc2oc(C(=O)N3CCC(N4CCSCC4)CC3)c(C)c2c1,-30.6%
10,Cc1cc(C)n(CCn2nc(C)cc2C)n1,4.43%
11,O=c1c2cc(NC(=S)NCc3ccccn3)ccc2nc2n1CCCCC2,-6.42%
12,CCCNC(=O)c1cc(Cl)c(NC(=O)C2=CSCCO2)cc1OC,16.5%
13,Cc1c(C(=O)N/N=C/c2ccoc2)cccc1[N+](=O)[O-],9.67%
14,Cn1cnc2cc(NCc3ccccc3Cl)ccc21,-35%
15,COc1ccc(CCNC(=O)c2ccc(CN3CCC(Cc4ccccc4)CC3)cc2)cc1OC,-67.9%
16,COC(=O)C1CCN(C(=O)COc2ccc(N(C)S(=O)(=O)c3ccc(C)cc3)cc2)CC1,-33.8%
17,Cc1c(Cl)c([N+](=O)[O-])nn1CC(=O)Nc1ccc2c(c1)OCO2,18.4%
18,CCO.CCn1c(COc2ccc3c(c2)OCO3)nnc1SCC(=O)O,-0.394%
19,CCOCCCNCc1cc(Cl)ccc1OCC.Cl,-11.8%
20,CCOC(=O)N1CCN(C(=O)CSCC(=O)Nc2nc(-c3ccccc3)cs2)CC1,-50.5%
21,O=C(NCCCn1ccnc1)c1nn2c(C(F)(F)F)cc(-c3ccc(Br)cc3)nc2c1Cl,-65.7%

row,SMILES,"hERG current change (%, negative = inhibition) at 10uM"
1,CCOc1ccccc1Oc1c(C)oc2cc(OC(=O)N3CCOCC3)ccc2c1=O,4.41%
2,O=C(c1ccccc1Br)N1CCN(c2ccccn2)CC1,9.41%
3,OC(CSc1ccccc1Cl)CN1CCN(c2ccccc2F)CC1 (stereo not drawn),-30.7%
4,O=C(NCc1ccccc1Cl)C1CCN(c2cnccn2)CC1,-4.12%
5,COC(=O)Cc1ccc(NC(=S)NCc2ccc(F)cc2)cc1,-74.4%
6,Cn1c(=O)n(Cc2ccco2)c(=N)c2c3c(sc21)CCC3,-64.8%
7,O=C(CCC(=O)Nc1ccccc1)N/N=C/c1ccc2c(c1)OCO2,28.7%
8,Cc1ccccc1CN1CCCOCCS1(=O)=O,-0.4%
9,CCOc1cccc(CN2CCN(c3cccc(C(F)(F)F)c3)CC2)c1O,-46.6%
10,CN1CCC(=O)N(CCSc2ccccc2)CC1,-3.36%
11,CC(C)Oc1ccc(OCCCN2CCCCCC2)cc1.O=C(O)C(=O)O,-54.8%
12,COc1ccc(CN2CCN(c3cccc(C)c3C)CC2)cc1OC,-72%
13,CCOC(=O)C(Cc1ccc(OC)c([N+](=O)[O-])c1)NC(=O)CCC(=O)Nc1ccc(OC)cc1 (stereo not drawn),1.35%
14,Fc1ccc(-c2[nH]ncc2CN2CCN(c3ccc(F)cc3)CC2)cc1,-44.5%
15,COc1ccc(NC(=O)C2CCCN2C(=O)NC2CCCCC2)cc1 (stereo not drawn),-2.82%
16,COC(=O)c1ccc(NC(=O)CCN2CCN(c3ccccc3)CC2)cc1,-28.9%
17,N#CC1(NC(=O)CN2C(=O)c3ccc([N+](=O)[O-])cc3C2=O)CCCCC1,4.83%
18,CC(C)CC(NC(N)=O)C(=O)Nc1ccc(Oc2ccccc2)cc1 (stereo not drawn),10.1%
19,CN(c1ccccc1C(=O)Nc1cccc(Br)c1)S(=O)(=O)c1ccccc1,-5.01%
20,COC(=O)c1ccsc1NC(=O)CN1CCN(c2ncccn2)CC1,-1.35%
21,CC1(C)CC(=O)C(C=NCC(N)=O)=C(O)C1,-19.5%

row,SMILES,"hERG current change (%, negative = inhibition) at 10uM"
1,CCOCCCNC(=S)N1C2CCC1CC(NC(=O)NC1CCCCC1)C2 (stereo not drawn),1.88%
2,Cc1cccc(N2C(=O)C(CC(=O)Nc3cccc(F)c3)N(CCc3ccncc3)C2=O)c1 (stereo not drawn),-43.6%
3,CCOC(=O)c1c(N/N=C/c2ccncc2)n[nH]c1C,-10.9%
4,COc1ccc(N2CCN(CC(=O)Nc3ccc(C)c(C)c3)CC2)cc1,-17.3%
5,CCOC(=O)CCc1c(C)nc(SCC(=O)O)c(C#N)c1C,-2.59%
6,Cc1ccc(C)c(OCC(=O)N2CCN(Cc3ccc4c(c3)OCO4)CC2)c1,-23.3%
7,Clc1cccc(CN2CCc3c([nH]c4ccccc34)C2)c1Cl,-8.21%
8,COc1ccc(Cl)cc1NC(=O)CN1CCN(S(=O)(=O)N2CCOCC2)CC1,-55.9%
9,CCOC(=O)c1cc2c(=O)n3cccc(C)c3nc2n(CCCOC)c1=NC(=O)c1cccnc1,-78.6%
10,N=c1c2c(ncn1CCN1CCOCC1)Oc1cc(O)ccc1C2c1ccccc1 (stereo not drawn),-42.9%
11,CCN(CC)CCN(Cc1cc2cc3c(cc2[nH]c1=O)OCO3)C(=S)NCc1ccco1,-55.8%
12,CC(NC(=O)Cn1nc(-c2ccccc2)ccc1=O)c1ccccc1 (stereo not drawn),-13.4%
13,Cc1ccc(NC2=NC(c3ccc(F)cc3)n3c(nc(C)cc3=O)N2)c(C)c1 (stereo not drawn),21.8%
14,O=S(CC1CC1(Cl)Cl)CC1CC1(Cl)Cl (stereo not drawn),3.18%
15,Nc1c(-c2ccccc2Cl)cnn1-c1cccc([N+](=O)[O-])c1,-49.4%
16,O=C(Nc1cccnc1)c1ccc(Cl)c(S(=O)(=O)N2CCCCC2)c1,-15.6%
17,COc1ccc(CCN(C)Cc2ccncc2)cc1OC,-27.2%
18,COc1ccc2c(c1)OC[C@H]1[C@H]2N2C(=O)CN(Cc3ccco3)C(=O)[C@@]2(C)[C@H]1c1ccccc1,10.7%
19,CC1(C)Cc2c(cnn2-c2ccc(F)cc2)C(NC(=O)Cn2cncn2)C1 (stereo not drawn),7.61%
20,OCC1(Cc2ccccc2F)CCCN(CC2CCCCC2)C1 (stereo not drawn),-37.7%
21,COc1ccccc1C(=O)C1CCCN(Cc2cn[nH]c2C2CCCCC2)C1 (stereo not drawn),-31.5%

# Source: publication PMC4336329 (PLoS ONE, 2015)
